MIN6 prolif = inducers of MIN6 beta-cell proliferation, primary screen, ATP luminescence, uHTS. MIN6 cells proliferation, ATPlite luminescence, 48 h; cells starved in 0.2% serum; 100% = growth in 10% serum. proliferation, % at 10 µM. AID 2380, 2010. actives 0.29% (n = 330,000);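 active = compounds whose signal lies at least 3.5 SD above the mean of all wells on their plate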;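 note: 0% = DMSO-treated cells in low-serum medium and 100% = 10% serum control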
JMJD2C inh = inhibitors of GASC-1 histone demethylase, primary screen, biochemical, fluorescence, DELFIA europium; actives 0.069% (n = 330,000); AID 2099, 2009; GST-JMJD2C(1-420) H3K9me3 demethylation; inhibition, % at 2.35 µM; Lysine-specific demethylase 4C (Homo sapiens), Q9H3R0;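 active = more than half of a compound's replicate wells show inhibition beyond 50%, single wells judged on their own value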;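 note: signal counts dimethyl H3K9 product captured on neutravidin plate; 0% = median of DMSO wells and 100% = 0.3 times that DMSO median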
Target sequence (Q9H3R0 1-420 limits assumed): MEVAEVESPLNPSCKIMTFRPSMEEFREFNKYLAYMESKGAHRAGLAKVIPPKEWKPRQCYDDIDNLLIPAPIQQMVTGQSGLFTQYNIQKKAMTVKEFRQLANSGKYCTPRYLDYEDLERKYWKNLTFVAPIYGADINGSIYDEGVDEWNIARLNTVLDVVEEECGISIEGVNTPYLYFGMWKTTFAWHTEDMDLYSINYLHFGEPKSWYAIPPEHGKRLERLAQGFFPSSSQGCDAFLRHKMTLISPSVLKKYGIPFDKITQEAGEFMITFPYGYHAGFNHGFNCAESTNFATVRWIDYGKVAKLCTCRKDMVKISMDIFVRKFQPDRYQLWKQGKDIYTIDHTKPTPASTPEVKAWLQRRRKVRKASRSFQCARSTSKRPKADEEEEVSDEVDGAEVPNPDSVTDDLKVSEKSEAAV
SMARCA2 activ = SMARCA2 (BRM) function activators, primary screen, cell-based, luminescence, high throughput | MG213 cells, MMTV-luciferase reporter, dexamethasone, overnight | activation, % at 9.1 µM | actives 1% (n = 370,000); in the data active = activation above about 7.8%;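 note: 0% = vehicle wells and 100% = reference activator wells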
Exocytosis inh = LAMP-1 surface exposure blockers, TALL-104 cells – cell-based, flow cytometry, MLPCN library, primary screen. inhibition, % at 10 µM. actives 0.66% (n = 360,000). TALL-104 LAMP-1 surface exposure; cells stimulated with thapsigargin and PMA;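 active = inhibition above about 55%, limit read from the data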
PfM18AAP inh = PfM18AAP inhibitors, malaria aminopeptidase, primary screen, biochemical, QFRET, recombinant enzyme | M18 aspartyl aminopeptidase (Plasmodium falciparum 3D7) | H-Glu-NHMec fluorogenic cleavage | inhibition, % at 7.35 µM | actives 1.2% (n = 290,000);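 active = inhibition above the campaign mean inhibition over all tested compounds plus 3 SD, cut at about 28% in these data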;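 note: 0% = plate median of test compound wells and 100% = 2 mM ZnCl2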
ALR inh = inhibitors of human ALR sulfhydryl oxidase, primary screen, biochemical, H2O2 detection, HRP-luminol luminescence, single point. purified ALR, DTT oxidation. inhibition, % (test concentration not listed). actives 3.8% (n = 290,000);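 active = mean replicate inhibition above about 79%, with every replicate also reaching it, limit read from the data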
* marks the source's active call; other numbers are inactive results. An excerpt weighted towards active compounds, which were near 5.4% of everything screened.

Screening C[C@@H]1CN([C@@H](C)CO)C(=O)c2ccccc2-c2ccccc2CO[C@@H]1CN(C)Cc1ccc(Cl)c(Cl)c1 returned SMARCA2 activ -7.
`Cc1ccc(S(=O)(=O)NC2=NCN(CCOC(=O)c3ccccc3)CN2)cc1` gave MIN6 prolif 2, JMJD2C inh -38, SMARCA2 activ -4, Exocytosis inh -2, PfM18AAP inh -2 and ALR inh -8.
Screening C#CCOCCOCCOCCNc1nc(N2CCN(C(=O)CCCCCCCCCCNC(=O)[C@H](CCCCN)n3cc(C[C@@H](C)CC)nn3)CC2)nc(N2CCN(C(=O)CCCCCCCCCCNC(=O)[C@@H]([C@H](C)O)n3cc(C)nn3)CC2)n1 returned MIN6 prolif -8, JMJD2C inh 16, Exocytosis inh 97* and ALR inh -21.
For CCOc1ccc(Cc2n[nH]c(=S)n2N)cc1 the results were MIN6 prolif -2, JMJD2C inh 27, SMARCA2 activ 1, Exocytosis inh 3, PfM18AAP inh 14 and ALR inh 96*.
For COc1ccc(O)c(C(=O)c2cnn(C(=O)c3cccc(N(C)C)c3)c2)c1 the results were MIN6 prolif -5, JMJD2C inh -8, SMARCA2 activ 5, Exocytosis inh -9 and ALR inh 49.
`O=C(O)CSc1nnc(-c2ccc(Cl)cc2)n1-c1ccccc1` gave MIN6 prolif 0, JMJD2C inh 4, SMARCA2 activ 2, Exocytosis inh 5, PfM18AAP inh -1 and ALR inh 86*.
Cc1ccc(C(=O)NC(=S)Nc2ccc(N3CCOCC3)cc2)c(C)c1 was read as MIN6 prolif -4, JMJD2C inh 1, SMARCA2 activ 7.9*, Exocytosis inh -3, PfM18AAP inh -8 and ALR inh 51.
For C/C(=N\NC(=O)CN1CCN(S(=O)(=O)c2ccc(C)cc2)CC1)c1ccc(O)cc1 the results were MIN6 prolif -3, JMJD2C inh 3, SMARCA2 activ -3, Exocytosis inh 10, PfM18AAP inh 0 and ALR inh 99*.
CCN(CC)c1ccc(/C=N/NC(=O)CNC(=O)c2ccc3c(c2)OCCO3)cc1 was read as MIN6 prolif 0, JMJD2C inh -5, SMARCA2 activ 2, Exocytosis inh 74*, PfM18AAP inh 5 and ALR inh 87*.
CCOC(=O)[C@]12CCCC=C1N(Cc1cccc3ccccc13)C(=O)[C@H](CC(=O)NCc1cccs1)C2 was read as SMARCA2 activ -4 and Exocytosis inh 2.
NC(=S)N=Nc1ccc(NN=C(N)N)cc1 was read as MIN6 prolif -3, JMJD2C inh 0, SMARCA2 activ -4, Exocytosis inh -2, PfM18AAP inh 67* and ALR inh 98*.
For COC(=O)Cc1ccc(OC2(C)CCN(Cc3ccccc3)C2)cc1 (configuration not stated) the results were SMARCA2 activ 0 and Exocytosis inh 26.
`Cc1occc1C(=O)Nc1sccc1C(N)=O` gave MIN6 prolif 2, JMJD2C inh 13, SMARCA2 activ 5, Exocytosis inh 16, PfM18AAP inh 3 and ALR inh 60.
For NC(=O)c1ccsc1NC(=O)c1nc(-c2ccccc2)n(-c2ccccc2)n1 the results were MIN6 prolif 0, JMJD2C inh 4, SMARCA2 activ -2, Exocytosis inh -1, PfM18AAP inh 6 and ALR inh 86*.
Screening O=C(NCc1ccco1)c1c2c(nc3ccccc13)CCC2 returned MIN6 prolif -1, JMJD2C inh -1, SMARCA2 activ 2, Exocytosis inh 0, PfM18AAP inh 10 and ALR inh -8.
Cc1ccc(NC(=S)NNC(C)(C)C)cc1 was read as MIN6 prolif -2, JMJD2C inh -17, SMARCA2 activ 6, Exocytosis inh -5, PfM18AAP inh -3 and ALR inh 22.
`COc1cccc(-c2nc(CS(=O)(=O)CC(=O)N3CCc4ccccc4C3)c(C)o2)c1` gave MIN6 prolif 3, JMJD2C inh 1, SMARCA2 activ -1, Exocytosis inh -1, PfM18AAP inh -8 and ALR inh 33.
`O=C(O)c1ccc(N/N=C2/CCSc3ccc(F)cc32)cc1` gave MIN6 prolif 0, JMJD2C inh 4, SMARCA2 activ 0, Exocytosis inh 14, PfM18AAP inh 29* and ALR inh 98*.
For CN1OC[C@@H]2CN[C@H](c3ccc(-c4cc5ccccc5o4)cc3)C[C@@H]21 the results were Exocytosis inh 7.
CCCCNC(=O)C[C@H]1C(=O)N(Cc2ccc(OC)cc2)C2=CCCCC[C@@]21C(=O)OC was read as SMARCA2 activ 0.
`O=S1(=O)c2c(cccc2N2CCC[C@H]2CO)O[C@H]2CCN1C2` gave SMARCA2 activ -2.
CCc1nc(NCc2ccco2)c2oc3ccccc3c2n1 was read as MIN6 prolif -2, JMJD2C inh -11, SMARCA2 activ 1, Exocytosis inh 0, PfM18AAP inh 2 and ALR inh 88*.
`CSc1nc(-c2ccco2)nn1C(=O)c1ccc(C)cc1` gave MIN6 prolif 3, JMJD2C inh -5, SMARCA2 activ 0, Exocytosis inh -4, PfM18AAP inh -3 and ALR inh 97*.
Screening COc1cc(/C=N/NC(=O)c2cc(C34CC5CC(CC(C5)C3)C4)[nH]n2)ccc1O returned MIN6 prolif -2, JMJD2C inh 4, SMARCA2 activ 0, Exocytosis inh -1, PfM18AAP inh 18 and ALR inh 53.
Screening COc1ccc(C2NC(=O)CS2)cc1OC (configuration not stated) returned MIN6 prolif 0, JMJD2C inh 8, SMARCA2 activ -3, Exocytosis inh 0, PfM18AAP inh -2 and ALR inh 98*.
Screening COc1ccc(NC2CCCN(C(=O)c3cccc(N(C)C)c3)C2)cc1 (configuration not stated) returned MIN6 prolif 0, JMJD2C inh -7, SMARCA2 activ 2, Exocytosis inh 0 and PfM18AAP inh 0.
Screening S=c1nc(-c2csc3c2CCCC3)[nH][nH]1 returned MIN6 prolif 0, JMJD2C inh -6, SMARCA2 activ -1, Exocytosis inh -2, PfM18AAP inh 6 and ALR inh 99*.
For COc1ccc(/C=N/Nc2cc(C)nc(-n3nc(C)cc3C)n2)cc1 the results were MIN6 prolif -6, JMJD2C inh -13, SMARCA2 activ -2, Exocytosis inh 4, PfM18AAP inh -1 and ALR inh 1.
For O=C(c1noc2c1CCCC2)N1CCN(c2ccc(F)cc2)CC1 the results were MIN6 prolif -1, JMJD2C inh 19, Exocytosis inh -3, PfM18AAP inh -4 and ALR inh 5.
Screening COc1cc(NC(=S)Nc2cccc(Cl)c2Cl)c(OC)cc1Cl returned MIN6 prolif -6, JMJD2C inh -3, SMARCA2 activ 1, Exocytosis inh -6, PfM18AAP inh 29* and ALR inh -9.
`COc1cc(-c2nc3ccc4ccccc4c3c3c2CCC3)cc(OC)c1O` gave MIN6 prolif -5, JMJD2C inh 2, SMARCA2 activ -2, Exocytosis inh 6, PfM18AAP inh 21 and ALR inh 55.

Bioassay records (PubChem)
